About 79,000 compounds went through this panel and 15% of them were active in at least one assay; those are over-represented in the sample as a whole. Unmarked numbers belong to inactive results. Activity calls are given as the source filed them. Rule as the data show it: active = growth inhibition above about 70%; inactive = the rest.

The first assay can be described thus: NCI Yeast Anticancer Drug Screen. Data for the cln2 rad14 strain (AID 165).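 Also: 0% = growth equal to vehicle treated cultures.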 The note with it: S. cerevisiae cln2 rad14 strain, at 50.0 µM, stronger effect = higher value. In a few lines:
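Growth inhibition, relative to vehicle-treated controls, is the read-out. The test organism is a yeast strain with defined genetic alterations, cln2 rad14.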
For the compound `CN(C)c1ncnc2c1cnn2-c1ccc(Cl)cc1`, the growth inhibition is -36.6%.

Take `CCCCC(CC)(CC(=O)O)CC(=O)O`: the growth inhibition was -14.8%.

Turning to `CN1C(=O)c2ccccc2N(C)C(=O)c2ccccc21`, the growth inhibition is -2.45%.

In the case of `Cc1ccccc1NC=O`, the growth inhibition is 5.9%.

On to `Cc1ccc(C(=O)Nc2ccc([N+](=O)[O-])cc2)cc1`, for which the growth inhibition is -2.75%.

As to `O=P(O)(CP(=O)(c1ccccc1)c1ccccc1)c1ccccc1`, the growth inhibition was 16.2%.

With `CC(C)(O)CCC(O)C(C)(O)C1CCC2(O)C3=CC(=O)C4(O)CC(O)C(O)CC4(C)C3CCC12C` (stereo not given) (tested in a mixture with another compound), the growth inhibition was -12.2%.

On to `O=C(O)/C=C\C(=O)Nc1ccc(S(=O)(=O)Nc2nccs2)cc1`, for which the growth inhibition was 2.6%.

Turning to `O=C(O)/C=C/C(=O)Nc1cc2c(cc1Br)-c1ccccc1C2O` (stereo not given), the growth inhibition is 14.1%.

Take `CC(C)CC(NC(=O)CN)C(=O)O` (stereo not given): the growth inhibition was -7.2%.

Regarding `NNC(=O)/C(=C/c1cccc([N+](=O)[O-])c1)NC(=O)c1ccccc1`, the growth inhibition was 7.5%.

On to `Cc1cccc[n+]1CC(=O)c1ccccc1[N+](=O)[O-]`, for which the growth inhibition was -6.55%.

Regarding `O=c1[nH]c(Nc2ccccc2)nc2c1ncn2CC(O)CSCCO` (stereo not given), the growth inhibition is 8.45%.

As to `CC(=O)NC(Cc1ccc(O)cc1)C(=O)O` (stereo not given), the growth inhibition is -19.4%.

Turning to `O=[N+]([O-])c1ccc(NN=C2CCCCCC2)c([N+](=O)[O-])c1`, the growth inhibition is -99%.

As to `CCC(C)C(NCc1ccccc1)C(=O)O` (stereo not given), the growth inhibition was -13.2%.

As to `COc1ccc(/C=N/NC(=O)c2ccccc2OC)cc1`, the growth inhibition was -11.5%.

Turning to `O=C1CC=C2C3CC4N(CCC45c4ccccc4N1C25)C/C3=C\CBr` (stereo not given), the growth inhibition is 8.15%.

Consider `O=C(NNC(=O)c1cccc2ccccc12)c1ccccc1F`, for which the growth inhibition is 1.35%.

In the case of `CCCCCCOC(=O)C[n+]1ccc(C(N)=O)cc1`, the growth inhibition was -14.8%.

`CCCCCCCCCCCCCCCCOc1ccc(-c2cc(=O)n(C)n2C)cc1OC`: the growth inhibition is -0.15%.

Regarding `O=C(O)C1NCCC1Oc1ccccc1` (stereo not given), the growth inhibition is -12.8%.

`CCN(CC)c1ccc(C=O)cc1`: the growth inhibition is -6.4%.

For the compound `CCc1ccc(NC(C)=O)cc1C`, the growth inhibition was 27%.

As for `O=c1[nH]nc(-c2ccccc2)c2c1[nH]c1ccccc12`, the growth inhibition was -33.9%.

As to `CCOC(=O)Nc1c(O)cccc1N1CCOCC1`, the growth inhibition was -12.1%.

Turning to `O=C(/C=C/c1ccc(Cl)cc1)c1cccs1`, the growth inhibition was 1.25%.

Take `O=P1(O)c2ccccc2CCc2ccccc21`: the growth inhibition was 29.8%.

In the case of `N=C1N=C(N)C(CCCOc2cc(Cl)ccc2Cl)(CCCOc2cc(Cl)ccc2Cl)C(N)=N1`, the growth inhibition was 98.5% (active).

As for `Cc1ccc(S(=O)(=O)CC(O)(C(C)C)C(C)C)cc1`, the growth inhibition was 12.8%.

On to `O=C(NNc1nc(N2CCOCC2)nc(N2CCOCC2)n1)c1ccccc1`, for which the growth inhibition was 15.3%.

On to `NC(=O)NC(N)=O`, for which the growth inhibition is -34.1%.

Turning to `Cc1ccc(-c2cc(=O)c3cc(C)c(C)c(C(=O)O)c3o2)cc1`, the growth inhibition was 19.9%.

On to `[N-]=[N+]=NC(=O)c1cccc2c1Cc1ccccc1-2`, for which the growth inhibition is -40.9%.

For `CCc1ccccc1O`, the growth inhibition is -25%.

For `N#CC(C#N)=C1C=CC=CC=C1`, the growth inhibition is -11.4%.

As to `O=C1C(O)=C(Cl)C(=O)C(OC2=C(Cl)C(=O)C(OC3=C(Cl)C(=O)C(OC4=C(Cl)C(=O)C(Cl)=C(Cl)C4=O)=C(Cl)C3=O)=C(Cl)C2=O)=C1Cl`, the growth inhibition was -4.3%.

On to `CC(C)(C)OC(=O)N1CCCC1C(=O)NCCNc1ccc(NCCNC(=O)C2CCCN2C(=O)OC(C)(C)C)c2c1C(=O)c1ccccc1C2=O` (stereo not given), for which the growth inhibition was 52.4%.

`CCCCCCCCCCCCCCCCOc1ccc(C(=O)O)cc1`: the growth inhibition is 8.35%.

Regarding `COc1ccc(Cl)cc1NC(=O)c1ccc(C(=O)Nc2cc(Cl)ccc2OC)cc1`, the growth inhibition is -22.9%.

The next assay can be described thus: NCI Yeast Anticancer Drug Screen. Data for the bub3 strain (AID 167). The note with it: S. cerevisiae bub3 mutant strain, at 50.0 µM, stronger effect = higher value. In a few lines:
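Whole-cell yeast assay. The mutant strain was incubated with compounds, and growth inhibition was determined by comparison with vehicle-treated cells.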
`CN(C)c1ncnc2c1cnn2-c1ccc(Cl)cc1`: the growth inhibition was -0.95%.

For the compound `CCCCC(CC)(CC(=O)O)CC(=O)O`, the growth inhibition was 7.85%.

For `CN1C(=O)c2ccccc2N(C)C(=O)c2ccccc21`, the growth inhibition was 4.85%.

In the case of `Cc1ccccc1NC=O`, the growth inhibition was -36.5%.

Consider `Cc1ccc(C(=O)Nc2ccc([N+](=O)[O-])cc2)cc1`, for which the growth inhibition was -5.35%.

For the compound `O=P(O)(CP(=O)(c1ccccc1)c1ccccc1)c1ccccc1`, the growth inhibition is 5.9%.

Consider `CC(C)(O)CCC(O)C(C)(O)C1CCC2(O)C3=CC(=O)C4(O)CC(O)C(O)CC4(C)C3CCC12C` (stereo not given) (tested in a mixture with another compound), for which the growth inhibition is -17.4%.

As to `O=C(O)/C=C\C(=O)Nc1ccc(S(=O)(=O)Nc2nccs2)cc1`, the growth inhibition was 1.6%.

Regarding `O=C(O)/C=C/C(=O)Nc1cc2c(cc1Br)-c1ccccc1C2O` (stereo not given), the growth inhibition was 1.25%.

For `CC(C)CC(NC(=O)CN)C(=O)O` (stereo not given), the growth inhibition is -6%.

As to `NNC(=O)/C(=C/c1cccc([N+](=O)[O-])c1)NC(=O)c1ccccc1`, the growth inhibition was -16.4%.

For the compound `Cc1cccc[n+]1CC(=O)c1ccccc1[N+](=O)[O-]`, the growth inhibition is -20.6%.

As for `O=c1[nH]c(Nc2ccccc2)nc2c1ncn2CC(O)CSCCO` (stereo not given), the growth inhibition is 10.4%.

As to `CC(=O)NC(Cc1ccc(O)cc1)C(=O)O` (stereo not given), the growth inhibition was -9.05%.

For the compound `O=[N+]([O-])c1ccc(NN=C2CCCCCC2)c([N+](=O)[O-])c1`, the growth inhibition is 7.45%.

On to `CCC(C)C(NCc1ccccc1)C(=O)O` (stereo not given), for which the growth inhibition is -18.4%.

Consider `COc1ccc(/C=N/NC(=O)c2ccccc2OC)cc1`, for which the growth inhibition is -10.8%.

With `O=C1CC=C2C3CC4N(CCC45c4ccccc4N1C25)C/C3=C\CBr` (stereo not given), the growth inhibition was 7.2%.

As to `O=C(NNC(=O)c1cccc2ccccc12)c1ccccc1F`, the growth inhibition is -11.6%.

As for `CCCCCCOC(=O)C[n+]1ccc(C(N)=O)cc1`, the growth inhibition was -18.8%.

On to `CCCCCCCCCCCCCCCCOc1ccc(-c2cc(=O)n(C)n2C)cc1OC`, for which the growth inhibition is -8.55%.

Take `O=C(O)C1NCCC1Oc1ccccc1` (stereo not given): the growth inhibition was -1.5%.

For `CCN(CC)c1ccc(C=O)cc1`, the growth inhibition was 13.2%.

On to `CCc1ccc(NC(C)=O)cc1C`, for which the growth inhibition was -1.15%.

For `O=c1[nH]nc(-c2ccccc2)c2c1[nH]c1ccccc12`, the growth inhibition was -12.4%.

Consider `CCOC(=O)Nc1c(O)cccc1N1CCOCC1`, for which the growth inhibition is 7.4%.

`O=C(/C=C/c1ccc(Cl)cc1)c1cccs1`: the growth inhibition was 9.55%.

Take `O=P1(O)c2ccccc2CCc2ccccc21`: the growth inhibition was -11%.

For the compound `N=C1N=C(N)C(CCCOc2cc(Cl)ccc2Cl)(CCCOc2cc(Cl)ccc2Cl)C(N)=N1`, the growth inhibition is 98.9% (active).

On to `Cc1ccc(S(=O)(=O)CC(O)(C(C)C)C(C)C)cc1`, for which the growth inhibition is 16.6%.

For the compound `O=C(NNc1nc(N2CCOCC2)nc(N2CCOCC2)n1)c1ccccc1`, the growth inhibition is -5.05%.

In the case of `NC(=O)NC(N)=O`, the growth inhibition was 18.9%.

Regarding `Cc1ccc(-c2cc(=O)c3cc(C)c(C)c(C(=O)O)c3o2)cc1`, the growth inhibition was 7.1%.

Turning to `[N-]=[N+]=NC(=O)c1cccc2c1Cc1ccccc1-2`, the growth inhibition is -11.5%.

As to `CCc1ccccc1O`, the growth inhibition was -11.7%.

For `N#CC(C#N)=C1C=CC=CC=C1`, the growth inhibition was 8.75%.

Take `O=C1C(O)=C(Cl)C(=O)C(OC2=C(Cl)C(=O)C(OC3=C(Cl)C(=O)C(OC4=C(Cl)C(=O)C(Cl)=C(Cl)C4=O)=C(Cl)C3=O)=C(Cl)C2=O)=C1Cl`: the growth inhibition was -2.35%.

`CC(C)(C)OC(=O)N1CCCC1C(=O)NCCNc1ccc(NCCNC(=O)C2CCCN2C(=O)OC(C)(C)C)c2c1C(=O)c1ccccc1C2=O` (stereo not given): the growth inhibition is 2.35%.

In the case of `CCCCCCCCCCCCCCCCOc1ccc(C(=O)O)cc1`, the growth inhibition was 3%.

For the compound `COc1ccc(Cl)cc1NC(=O)c1ccc(C(=O)Nc2cc(Cl)ccc2OC)cc1`, the growth inhibition was 0.7%.

Source of the values: PubChem BioAssay (NCI).
